Data taken from ChEMBL document CHEMBL3988442, “University of Dundee, Small-Polar-MMV Screening Library” (2021).
For some of these results: Entries with a potency or affinity are not part of this list.

How the values were obtained:
Set-up in all cases: scale not given: direction of the effect not stated beside the values
[1] = biological target: Protein translocase subunit SecA (Escherichia coli (strain K12)) (UniProt P10408); experiment: Assay to Identify E. coli SecA ATPase Inhibitors; type: functional; conditions: 30 µM
Sequence of Protein translocase subunit SecA (Escherichia coli (strain K12)) (P10408 whole entry): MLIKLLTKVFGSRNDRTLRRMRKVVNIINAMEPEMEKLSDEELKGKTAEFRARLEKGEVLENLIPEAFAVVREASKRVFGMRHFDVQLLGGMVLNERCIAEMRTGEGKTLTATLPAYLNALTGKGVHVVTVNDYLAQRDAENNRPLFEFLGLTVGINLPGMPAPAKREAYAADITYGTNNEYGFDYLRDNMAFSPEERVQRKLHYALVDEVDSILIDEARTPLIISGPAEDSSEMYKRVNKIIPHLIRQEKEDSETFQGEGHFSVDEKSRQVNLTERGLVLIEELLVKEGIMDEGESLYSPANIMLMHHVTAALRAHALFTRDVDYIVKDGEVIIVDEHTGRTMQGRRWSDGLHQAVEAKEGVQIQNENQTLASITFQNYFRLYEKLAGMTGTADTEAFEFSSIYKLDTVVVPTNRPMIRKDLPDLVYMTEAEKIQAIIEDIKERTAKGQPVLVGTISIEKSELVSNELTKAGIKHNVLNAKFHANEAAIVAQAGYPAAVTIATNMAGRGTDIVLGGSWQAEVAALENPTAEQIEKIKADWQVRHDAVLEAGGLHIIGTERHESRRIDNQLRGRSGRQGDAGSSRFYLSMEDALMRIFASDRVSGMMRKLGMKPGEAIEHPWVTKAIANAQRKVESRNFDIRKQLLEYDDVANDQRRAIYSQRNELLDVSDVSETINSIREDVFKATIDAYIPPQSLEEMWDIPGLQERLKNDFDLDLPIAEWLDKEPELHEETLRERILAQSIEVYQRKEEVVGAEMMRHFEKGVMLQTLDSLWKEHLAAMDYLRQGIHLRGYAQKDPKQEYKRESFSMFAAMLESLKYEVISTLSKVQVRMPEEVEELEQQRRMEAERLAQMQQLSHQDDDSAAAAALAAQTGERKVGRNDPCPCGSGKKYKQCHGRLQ

[2] = biological target: T1, Ubiquitin-activating enzyme e1, putative (Leishmania donovani (strain BPK282A1)) (UniProt E9BSI1); experiment: Leishmania donovani Ubiquitin Activating Enzyme (LdE1); type: functional; conditions: 30 µM
T1 sequence (whole entry): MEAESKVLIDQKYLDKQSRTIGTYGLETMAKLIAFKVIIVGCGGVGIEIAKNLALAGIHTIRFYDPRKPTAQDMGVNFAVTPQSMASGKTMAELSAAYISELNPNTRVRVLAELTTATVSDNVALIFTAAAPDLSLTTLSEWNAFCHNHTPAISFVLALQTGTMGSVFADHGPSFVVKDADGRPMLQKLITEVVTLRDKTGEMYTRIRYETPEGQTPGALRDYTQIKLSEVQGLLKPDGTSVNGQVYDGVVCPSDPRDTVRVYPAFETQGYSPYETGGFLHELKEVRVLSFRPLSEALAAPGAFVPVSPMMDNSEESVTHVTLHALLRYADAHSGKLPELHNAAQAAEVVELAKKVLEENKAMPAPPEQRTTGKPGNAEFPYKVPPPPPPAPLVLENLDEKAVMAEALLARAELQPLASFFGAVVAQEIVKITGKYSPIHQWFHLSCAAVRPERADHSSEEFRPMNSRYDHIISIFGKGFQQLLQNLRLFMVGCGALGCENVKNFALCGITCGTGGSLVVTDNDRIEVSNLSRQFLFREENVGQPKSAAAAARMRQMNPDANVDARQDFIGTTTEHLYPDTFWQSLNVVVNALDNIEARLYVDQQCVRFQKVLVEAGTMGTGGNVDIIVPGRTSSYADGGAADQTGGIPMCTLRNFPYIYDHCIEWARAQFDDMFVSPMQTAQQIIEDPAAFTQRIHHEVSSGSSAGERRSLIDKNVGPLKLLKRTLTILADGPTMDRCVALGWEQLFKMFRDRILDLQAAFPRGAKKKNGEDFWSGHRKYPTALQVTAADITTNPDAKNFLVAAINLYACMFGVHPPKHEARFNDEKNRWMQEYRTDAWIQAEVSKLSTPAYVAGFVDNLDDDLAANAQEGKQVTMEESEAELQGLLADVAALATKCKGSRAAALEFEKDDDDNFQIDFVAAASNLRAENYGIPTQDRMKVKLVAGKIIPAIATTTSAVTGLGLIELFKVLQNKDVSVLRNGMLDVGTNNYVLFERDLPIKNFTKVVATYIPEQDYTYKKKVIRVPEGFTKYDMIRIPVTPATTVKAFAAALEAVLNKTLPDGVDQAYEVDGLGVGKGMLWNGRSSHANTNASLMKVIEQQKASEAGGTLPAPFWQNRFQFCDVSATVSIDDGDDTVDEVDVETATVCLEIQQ

[3] = biological target: AMP-activated protein kinase, AMPK (Homo sapiens) (UniProt P54646+O43741+P54619+Q9UGJ0+Q9Y478+Q13131+Q9UGI9); experiment: AMP-dependent Kinase enzyme assay. An in vitro enzyme assay that detects ADP turnover that is directly proportional to AMPK activity. This uses naive AMPK that is activated during the assay with MK-8722; type: functional; conditions: 30 µM
[4] = biological target: Sialic acid-binding Ig-like lectin 9 (Homo sapiens) (UniProt Q9Y336); experiment: Hs-Siglec9 ALPHAscreen SOP 20170721; conditions: 10 µM
Sequence of Sialic acid-binding Ig-like lectin 9 (Homo sapiens) (Q9Y336 whole entry): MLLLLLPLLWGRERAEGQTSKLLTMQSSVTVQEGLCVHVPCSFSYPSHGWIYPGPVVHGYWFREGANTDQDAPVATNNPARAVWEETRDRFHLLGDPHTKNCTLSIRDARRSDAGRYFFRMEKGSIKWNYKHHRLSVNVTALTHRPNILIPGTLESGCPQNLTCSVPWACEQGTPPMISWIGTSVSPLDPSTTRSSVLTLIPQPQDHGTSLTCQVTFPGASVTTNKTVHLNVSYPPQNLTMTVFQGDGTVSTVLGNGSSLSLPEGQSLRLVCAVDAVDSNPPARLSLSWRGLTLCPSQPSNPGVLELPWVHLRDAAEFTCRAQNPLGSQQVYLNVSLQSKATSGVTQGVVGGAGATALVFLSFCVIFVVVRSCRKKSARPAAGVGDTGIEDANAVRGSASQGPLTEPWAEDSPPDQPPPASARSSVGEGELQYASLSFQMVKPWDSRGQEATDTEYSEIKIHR

Trypanosoma cruzi = experiment: Trypanosoma cruzi phosphomannomutase and mannose-1-phosphate guanylyltransferase assay; type: functional; conditions: 10 µM
[5] = biological target: T2, Arginase-2, mitochondrial (Homo sapiens) (UniProt P78540); experiment: in vitro enzyme assay to detect the production of urea directly proportional to the activity of Arginase II; type: functional; conditions: 33.3 µM; further: in the data most compounds retested in dose-response had high values
T2 sequence (whole entry): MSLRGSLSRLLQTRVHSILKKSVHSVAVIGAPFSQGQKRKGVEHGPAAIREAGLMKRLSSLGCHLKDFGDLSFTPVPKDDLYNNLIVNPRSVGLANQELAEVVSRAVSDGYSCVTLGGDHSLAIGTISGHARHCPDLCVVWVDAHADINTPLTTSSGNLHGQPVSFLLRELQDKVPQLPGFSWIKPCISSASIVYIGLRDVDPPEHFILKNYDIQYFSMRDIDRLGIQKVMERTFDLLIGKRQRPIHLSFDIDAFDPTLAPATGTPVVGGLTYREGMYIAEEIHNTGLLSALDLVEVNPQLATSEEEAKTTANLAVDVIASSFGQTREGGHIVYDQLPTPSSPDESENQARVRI

[6] = biological target: T3, Proteasome subunit beta (Trypanosoma cruzi) (UniProt O96673); experiment: Trypanosoma cruzi proteasome chymotrypsin-like activity (TcProtChymo) assay.; further: in the data most compounds retested in dose-response had high values; type: functional; conditions: 9.37 µM
T3 sequence (whole entry): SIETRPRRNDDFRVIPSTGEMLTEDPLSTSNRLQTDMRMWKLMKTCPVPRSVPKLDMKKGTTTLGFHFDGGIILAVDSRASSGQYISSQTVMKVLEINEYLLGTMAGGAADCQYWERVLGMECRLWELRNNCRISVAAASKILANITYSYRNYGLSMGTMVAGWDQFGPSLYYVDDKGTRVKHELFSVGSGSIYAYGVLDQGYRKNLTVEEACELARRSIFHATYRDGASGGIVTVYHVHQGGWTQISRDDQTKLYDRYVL

Homo sapiens = species on record: Homo sapiens; experiment: To identify inhibition of the IFN signalling (Jak-Stat) pathway via expression of an eGFP reporter gene under the control of an IFN-stimulated response element (ISRE) containing MxA promoter.; type: functional; conditions: 30 µM
[7] = biological target: T4, Tyrosyl-tRNA synthetase, putative (Trypanosoma cruzi (strain CL Brener)) (UniProt Q4DSP6); experiment: Trypanosoma cruzi tyrosyl tRNA synthetase (TcYRS) _High Tyrosine SOP; type: functional; conditions: 30 µM; further: in the data most compounds retested in dose-response had high values
T4 sequence (whole entry): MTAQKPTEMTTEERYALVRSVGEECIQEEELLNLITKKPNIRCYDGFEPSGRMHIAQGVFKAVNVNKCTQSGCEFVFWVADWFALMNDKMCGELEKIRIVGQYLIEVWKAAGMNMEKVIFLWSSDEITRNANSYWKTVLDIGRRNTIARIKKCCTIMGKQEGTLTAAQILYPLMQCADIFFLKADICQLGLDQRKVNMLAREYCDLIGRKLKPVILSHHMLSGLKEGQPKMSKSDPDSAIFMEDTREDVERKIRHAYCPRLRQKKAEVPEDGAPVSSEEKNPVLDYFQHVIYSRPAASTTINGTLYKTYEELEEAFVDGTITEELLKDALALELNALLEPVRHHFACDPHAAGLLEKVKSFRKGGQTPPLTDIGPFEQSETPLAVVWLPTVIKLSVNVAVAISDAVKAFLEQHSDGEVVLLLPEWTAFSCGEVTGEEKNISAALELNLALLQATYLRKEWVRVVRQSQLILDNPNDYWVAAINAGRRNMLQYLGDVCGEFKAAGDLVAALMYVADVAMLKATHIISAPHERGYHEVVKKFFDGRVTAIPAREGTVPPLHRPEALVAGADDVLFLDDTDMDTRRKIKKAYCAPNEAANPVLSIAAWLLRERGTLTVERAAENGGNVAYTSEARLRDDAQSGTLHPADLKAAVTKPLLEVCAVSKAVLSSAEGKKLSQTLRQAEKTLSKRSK

[8] = biological target: T4, Tyrosyl-tRNA synthetase, putative (Trypanosoma cruzi (strain CL Brener)); experiment: Trypanosoma cruzi tyrosyl tRNA synthetase (TcYRS) SOP; type: functional; conditions: 30 µM
[9] = biological target: Chromo domain-containing protein 1 (Saccharomyces cerevisiae (strain ATCC 204508 / S288c) (Baker's yeast)) (UniProt P32657); experiment: ScCHD-1 Enzyme Inhibition Assay; type: functional; conditions: 30 µM; further: in the data most compounds retested in dose-response had high values
Sequence of Chromo domain-containing protein 1 (Saccharomyces cerevisiae (strain ATCC 204508 / S288c) (Baker's yeast)) (P32657 whole entry, the tested form may be a part): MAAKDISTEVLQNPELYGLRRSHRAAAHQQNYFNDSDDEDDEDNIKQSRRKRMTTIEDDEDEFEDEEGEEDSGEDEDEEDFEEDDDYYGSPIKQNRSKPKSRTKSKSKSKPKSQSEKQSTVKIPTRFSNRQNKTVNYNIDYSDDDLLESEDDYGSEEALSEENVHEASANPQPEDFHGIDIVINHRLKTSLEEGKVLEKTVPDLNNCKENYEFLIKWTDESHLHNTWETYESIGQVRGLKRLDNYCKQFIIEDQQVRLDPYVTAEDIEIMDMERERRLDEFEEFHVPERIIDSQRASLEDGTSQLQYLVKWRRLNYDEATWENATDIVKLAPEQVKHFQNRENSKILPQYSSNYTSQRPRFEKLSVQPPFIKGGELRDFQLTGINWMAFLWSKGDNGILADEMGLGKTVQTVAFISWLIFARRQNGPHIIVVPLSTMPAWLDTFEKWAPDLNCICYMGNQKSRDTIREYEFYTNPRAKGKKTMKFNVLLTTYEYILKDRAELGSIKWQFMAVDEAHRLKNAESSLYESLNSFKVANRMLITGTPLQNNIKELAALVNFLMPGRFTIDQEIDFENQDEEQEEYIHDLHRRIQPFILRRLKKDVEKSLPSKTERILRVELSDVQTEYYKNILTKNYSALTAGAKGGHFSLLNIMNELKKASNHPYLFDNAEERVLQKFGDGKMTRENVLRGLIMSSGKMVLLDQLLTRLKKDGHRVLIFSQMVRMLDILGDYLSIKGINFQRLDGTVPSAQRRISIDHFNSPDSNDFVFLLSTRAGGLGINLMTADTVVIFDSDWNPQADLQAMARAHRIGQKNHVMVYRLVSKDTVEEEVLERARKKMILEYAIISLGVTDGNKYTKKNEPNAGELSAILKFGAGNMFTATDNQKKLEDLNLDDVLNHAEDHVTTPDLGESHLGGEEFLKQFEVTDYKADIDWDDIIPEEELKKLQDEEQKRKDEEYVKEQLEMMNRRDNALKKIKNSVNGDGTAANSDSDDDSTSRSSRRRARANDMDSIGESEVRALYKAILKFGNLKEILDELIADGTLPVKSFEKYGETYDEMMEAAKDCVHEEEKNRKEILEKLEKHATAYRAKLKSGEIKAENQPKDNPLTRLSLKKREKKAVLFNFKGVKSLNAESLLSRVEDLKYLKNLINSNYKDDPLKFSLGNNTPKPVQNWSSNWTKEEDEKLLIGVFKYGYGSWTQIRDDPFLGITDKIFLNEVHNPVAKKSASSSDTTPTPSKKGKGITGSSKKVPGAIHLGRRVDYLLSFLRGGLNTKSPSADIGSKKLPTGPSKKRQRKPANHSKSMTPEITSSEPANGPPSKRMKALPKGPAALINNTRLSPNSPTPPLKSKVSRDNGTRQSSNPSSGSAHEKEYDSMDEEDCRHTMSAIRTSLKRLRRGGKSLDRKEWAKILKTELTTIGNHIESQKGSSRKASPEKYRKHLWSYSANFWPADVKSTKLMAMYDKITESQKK

COc1ccc(Br)c(C(=O)N2CCC(c3n[nH]c(C4CC4)n3)CC2)c1
Percent Effect [1]: -4.1% | Percent Effect [2]: 16.5% | Percent Effect [3]: 1.39% | Percent Effect [4]: 2.29% | Percent Effect (Trypanosoma cruzi): 0.513% | Percent Effect [5]: -3.23% | Percent Effect [6]: 11.8% | Percent Effect (Homo sapiens): 4.22% | Percent Effect [7]: 4.17% | Percent Effect [8]: 25.3% | Percent Effect [9]: -27.6%

CCn1cnnc1C1CCN(C(=O)c2cc3c(s2)CCC3)CC1
Percent Effect [1]: -5.61% | Percent Effect [2]: 20.2% | Percent Effect [3]: -5.35% | Percent Effect [4]: 8.78% | Percent Effect (Trypanosoma cruzi): 6.52% | Percent Effect [5]: -7.22% | Percent Effect [6]: 20.2% | Percent Effect (Homo sapiens): -5.6% | Percent Effect [7]: 8.37% | Percent Effect [8]: 21.5% | Percent Effect [9]: -4.66%

CCn1c(C)nnc1CN(C)C1CCN(Cc2cnc(C)cn2)C1 (stereo not drawn)
Percent Effect [1]: -3.27% | Percent Effect [2]: 10.8% | Percent Effect [3]: -13.9% | Percent Effect [4]: 0.873% | Percent Effect (Trypanosoma cruzi): -0.88% | Percent Effect [5]: -2.73% | Percent Effect [6]: 7.81% | Percent Effect (Homo sapiens): 16.2% | Percent Effect [7]: 8.6% | Percent Effect [8]: 18.5% | Percent Effect [9]: -7%

COc1ccc(C2CCCCCN2S(=O)(=O)N(C)C)cc1 (stereo not drawn)
Percent Effect [1]: -0.837% | Percent Effect [2]: 12.5% | Percent Effect [3]: -11.6% | Percent Effect [4]: 10.4% | Percent Effect (Trypanosoma cruzi): -0.291% | Percent Effect [5]: 18.1% | Percent Effect [6]: 12.5% | Percent Effect (Homo sapiens): 6.25% | Percent Effect [7]: 2.1% | Percent Effect [8]: 5.13% | Percent Effect [9]: -3.74%

CCNc1cc2c(nn1)CCN(C(=O)c1ccc(NC3CC3)nc1)C2
Percent Effect [1]: -3.24% | Percent Effect [2]: 0% | Percent Effect [3]: -3.65% | Percent Effect [4]: 11.3% | Percent Effect (Trypanosoma cruzi): 3.38% | Percent Effect [5]: 1.15% | Percent Effect [6]: 2.67% | Percent Effect (Homo sapiens): 6.81% | Percent Effect [7]: 5.39% | Percent Effect [8]: 9.76% | Percent Effect [9]: 1.67%

CCc1nnc(CN(C)c2nc(C(C)C)nc3c2cnn3C)o1
Percent Effect [1]: 3.23% | Percent Effect [2]: 4.17% | Percent Effect [3]: 6.88% | Percent Effect [4]: -0.661% | Percent Effect (Trypanosoma cruzi): -3.6% | Percent Effect [5]: 2.21% | Percent Effect [6]: 16.8% | Percent Effect (Homo sapiens): -1.37% | Percent Effect [7]: -2.1% | Percent Effect [8]: 2.56% | Percent Effect [9]: 1.23%

Cn1cc(CN2CC[C@@H]3[C@@H](CCC(=O)N3CCc3c[nH]cn3)C2)cn1
Percent Effect [1]: -4.59% | Percent Effect [2]: 5.48% | Percent Effect [3]: -4.95% | Percent Effect [4]: 7.16% | Percent Effect (Trypanosoma cruzi): 7.14% | Percent Effect [5]: -4.79% | Percent Effect [6]: 5.05% | Percent Effect (Homo sapiens): -5.47% | Percent Effect [7]: 1.04% | Percent Effect [8]: 6.17% | Percent Effect [9]: -0.897%

CC(C)c1csc(C2CCCN(C(=O)c3ccc(=O)n(C)n3)C2)n1 (stereo not drawn)
Percent Effect [1]: -2.9% | Percent Effect [2]: 13.5% | Percent Effect [3]: -11.4% | Percent Effect [4]: -0.23% | Percent Effect (Trypanosoma cruzi): -1.86% | Percent Effect [5]: 1.74% | Percent Effect [6]: 7.3% | Percent Effect (Homo sapiens): 26% | Percent Effect [7]: 4.3% | Percent Effect [8]: 11.1% | Percent Effect [9]: -5.6%
